The values that follow come from PubChem BioAssay (NCI).

“And” between values parts separate entries of the source, which are not always exact repeats. Equal entries are not always repeated. About 83,000 compounds went through this panel and 20% of them were active in at least one assay; those are over-represented in the sample as a whole.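 Compound tested at a single concentration for 48 hours in 96-well plates; a percent growth value below 10 was scored as active.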 The source made the active and inactive calls.

This assay concerns MDA-MB-468 breast. Put plainly: NCI-60 one-dose screen, 48 h (100 = growth as untreated, 0 = no growth, -100 = all killed). The conditions noted are these: 10 µM unless noted.
For the molecule `O=c1cc[nH]c(=O)o1`, the growth is 105% (inactive).

For `CC(C)=CCC[C@H](C(=O)O)[C@@H]1CC[C@]2(C)C3=C(CC[C@@]12C)[C@@]1(C)CC[C@H](O)C(C)(C)[C@@H]1CC3`, the growth was 107% (inactive). For the molecule `CC(=O)c1ccc(C(=O)NCC2CCC3(CC2)OOC2(CCCCC2)OO3)cc1`, the growth is 65.7% (inactive). For `CN(C)c1ccc(N)cc1`, the growth is 98% (inactive) and 5.01% (active). Regarding `Cc1ccc(C(=O)OC(C(=O)O)C(OC(=O)c2ccc(C)cc2)C(=O)O)cc1` (centres undefined) (tested in a mixture with another compound), the growth is -12.2% (active). On to `NS(=O)(=O)c1nc[nH]c1[N+](=O)[O-]`, for which the growth was 103% (inactive). As for `COC[C@@H]1C[C@@]2(C)[C@@H](CC[C@@H]3[C@@H]2CC[C@@]2(C)[C@H]3CC[C@]2(C)O)CC1=O`, the growth is 99% (inactive). Consider `CCOP(=O)(NC[C@H]1O[C@](O)(CO)[C@@H](O)[C@@H]1O)OCC`, for which the growth is 107% (inactive). The result for `COc1cc(C2CC(=O)Nc3nc(N)[se]c32)cc(OC)c1OC` (centres undefined) reads 99.3% (inactive); that for `CCC(CO)NC1CCCCC1` (centres undefined), 73.6% (inactive); that for `O=[N+]([O-])c1ccc(F)c([N+](=O)[O-])c1F`, 98.6% (inactive). In the case of `CC(=O)O[C@H]1C[C@@H]2OC3C=C(C)CCC3(C)[C@@]1(C)[C@@]21CO1` (some centres undefined), the growth is -26.7% (active) and -40.4% (active). Consider `COc1cc(C2=NN(c3ccccc3)C(c3sc(N(CCCl)CCCl)nc3Cl)C2)cc(OC)c1OC` (centres undefined), for which the growth was 87.9% (inactive). On to `C/C(=C\c1ccn(-c2ccc(N)cc2F)n1)[C@@H]1C[C@@H]2O[C@]2(C)CCC[C@H](C)[C@H](O)[C@@H](C)C(=O)C(C)(C)[C@@H](O)CC(=O)O1`, for which the growth was 8.6% (active). As to `O=C([O][Hg][c]1ccccc1)c1ccccc1`, the growth is -67.2% (active). On to `Fc1ccc(C2=NN(c3ccccc3)C(c3sc(N(CCCl)CCCl)nc3Cl)C2)cc1` (centres undefined), for which the growth was 81.4% (inactive). For the molecule `CC1=CC(=O)CCC12CCOC2=O` (centres undefined), the growth is 105% (inactive). On to `CNC(=O)Oc1ccc(C(C)(C)C)cc1OC(=O)NC`, for which the growth is 88.4% (inactive).

On to `CC(C)(O)/C=C/C(=O)[C@](C)(O)[C@H]1[C@H](O)C[C@@]2(C)[C@H]3CC=C4[C@@H](C[C@H](O)C(=O)C4(C)C)[C@]3(C)C(=O)C[C@]12C`, for which the growth is -23.4% (active). Under `CC(=O)Nc1nc2c(s1)CC[C@@]1(C)C2=CC[C@H]2[C@@H]3CC[C@H](O)[C@@]3(C)CC[C@@H]21` stands 58.2% (inactive); under `COC(=O)C[Se]C(=O)c1ccccc1OC(C)=O`, 34.8% (inactive).

As for `CC[C@@H](C)/C=C(C)/C=C/C(=O)c1c(O)c(-c2ccc(O)cc2)cn(O)c1=O`, the growth is -25% (active). Regarding `COC(=O)[C@@H](C)C[C@H](Cc1ccccc1)NC(=O)c1cccc([C@@H](C[C@H](C(C)C)N(C)C(=O)[C@@H](NC(=O)[C@H]2CCCCN2C)C(C)C)OC(C)=O)n1`, the growth was 10.1% (inactive). The result for `CC1(C)N=C(N)N=C(N)N1c1ccc(CCCCc2ccc(S(=O)(=O)F)cc2)cc1` reads -3.5% (active).

Take `O=C(N/N=C\c1ccc(N(CCCl)CCCl)cc1Cl)c1cccnc1`: the growth is -69.6% (active).

As for `CC(=O)Cc1ccc2c(c1)OCO2`, the growth was 103% (inactive). For the molecule `CC(=O)O[C@H]1C(=O)[C@@]2(C)[C@H]([C@H](OC(=O)c3ccccc3)[C@]3(O)C[C@H](OC(=O)[C@H](OC(=O)OC[C@@H]4COC(C)(C)O4)[C@@H](NC(=O)c4ccccc4)c4ccccc4)C(C)=C1C3(C)C)[C@]1(OC(C)=O)CO[C@@H]1C[C@@H]2O`, the growth is -7.94% (active). Under `COc1cc(/C=C\c2cc(OC)c(OC)c(OC)c2)cc(NS(=O)(=O)c2cccc(Cl)c2)c1OC` stands 47% (inactive); under `O=[N+]([O-])c1ccc2scc3c4ccccc4nc-3c2c1`, -84.5% (active); under `COc1ccc2c(ccc3oc([N+](=O)[O-])cc32)c1`, -57.8% (active). For `CC[C@H](C)[C@@H]1OC(=O)C(C)(C)[C@H](O)[C@H](Cc2ccccc2)OC(=O)[C@H](C(C)C)OC(=O)[C@@H](NC(=O)c2cccc(NC=O)c2O)[C@@H](C)OC1=O`, the growth was 9.86% (active). Turning to `CC(=O)O[C@H]1CC[C@H]2[C@@H]3CC[C@H]4CC=C(C)C[C@]4(C)[C@H]3CC[C@]12C`, the growth is 105% (inactive).

Consider `[Cl][Sn]([c]1ccccc1)([c]1ccccc1)[c]1ccccc1`, for which the growth was -75% (active).

As to `CC(C)OC(=O)[C@H](C)NP(=O)(Oc1ccccc1)C1CCCN(O)C1=O` (some centres undefined), the growth was 96.9% (inactive).
